Experimental data taken from article PMC4552634, “A New Set of Chemical Starting Points with Plasmodium falciparum Transmission-Blocking Potential for Antimalarial Drug Discovery” (PLoS ONE, 2015).
The campaign covered roughly 13,000 compounds. About 3,200 (25%) showed an effect of 50% or more. This is one part of the list.

test system: P. falciparum stage V gametocytes; design: BacTiter-Glo ATP luminescence viability of purified stage V gametocytes in 384-well plates, per cent inhibition versus DMSO; conditions: 48 h, 5 µM; inhibitor

Structure (SMILES)	% Inhibition [%]
COc1ccc(C2CC(c3ccccc3)=NN2C(=O)c2ccc(Br)o2)cc1 (stereo not shown) [TCMDC-123705]	-10.79
c1ccc(-c2cc(NCCCn3ccnc3)nc(-c3cccnc3)n2)cc1 [TCMDC-125422]	8.996
Cc1cc(N[C@@H](CC(C)C)C(=O)Nc2ccccc2)nc(NCc2ccccc2C)n1 [TCMDC-134912]	-40.4
CCN(CC)CCN(Cc1ccc(-c2ccc(Br)cc2)cc1)C(=O)Cn1c(CCc2cccc(F)c2F)nc(=O)c2ccccc21 [TCMDC-141305]	51.66
O=C(CCCCCNC(=O)c1ccc(O)c(-c2ccc(Cl)c(Cl)c2)c1)NCc1cccc(C(F)(F)F)c1 [TCMDC-140831]	18.4
COc1ccc(N2CCN(CCCCNC(=O)c3ccc(NC(=O)c4ccc(C(F)(F)F)cc4)cc3)CC2)c(OC)c1 [TCMDC-138132]	-49.13
Cc1cccc2[nH]c(-c3ccc(-c4ccc(NC(=O)NCc5cccc(F)c5)cc4)cc3)nc12 [TCMDC-133294]	-5.117
CCOc1ccc(-c2nonc2NC(=O)c2ccccc2Cl)cc1OCC [TCMDC-125205]	48.31
Cc1nn(CCOC(=O)NC(NCC2COc3ccccc3O2)C(Cl)(Cl)Cl)cc1[N+](=O)[O-] (stereo not drawn) [TCMDC-124139]	72.15
CCCC/C=C(\Cl)c1ccc(O)c2c1C[C@H]1C[C@H]3[C@H](N(C)C)C(=O)C(C(N)=O)=C(O)[C@@]3(O)C(=O)C1=C2O [TCMDC-138656]	85.94
O=C(Nc1cccc(-c2cccc(-c3nc4ccccc4[nH]3)c2)c1)Nc1ccc2c(c1)OCO2 [TCMDC-133167]	2.88
COCCNCc1ccc(-c2ccccc2CNC2CCN(Cc3ccccc3)CC2)cc1 [TCMDC-140471]	43.38
COc1cc(C=CC(=O)NC2CCC(CN3CCC(c4c[nH]c5ccccc45)CC3)CC2)cc(OC)c1 (stereo not drawn) [TCMDC-139947]	16.96
CCC(CSC1CCCCC1)N(C)CCN(C)C(CC)CSC1CCCCC1 (stereo not shown) [TCMDC-131456]	101.8
O=C(Nc1ccc(N2CCN(Cc3cccc(F)c3)CC2)cc1)c1cccs1 [TCMDC-134999]	-0.3438
CCOc1ccc2c(c1)OC(c1ccccc1)(C(F)(F)F)NC2=O (stereo not shown) [TCMDC-123632]	18.25
O=C(Nc1ccc(-c2cccc(-c3nc4ccccc4[nH]3)c2)cc1)c1cnn2cccnc12 [TCMDC-136863]	-40.98
C=C[C@]1(C)C[C@@H](OC(=O)c2n[nH]c3ccccc3c2=O)[C@]2(C)[C@H](C)CC[C@]3(CCC(=O)[C@H]32)[C@@H](C)[C@@H]1O [TCMDC-141325]	0.6377
Cc1cc(N[C@@H](Cc2ccccc2)C(=O)NCc2cccs2)nc(NCC2CCCCC2)n1 [TCMDC-134930]	-30.67
NC1CCN(Cc2ccc(-c3cccc(-c4nc5ccccc5[nH]4)c3)cc2)C1 (stereo not shown) [TCMDC-133879]	58.35
Cc1c(S(=O)(=O)Nc2cccc(CCN3CCCCC3CCN3CCCC3)c2)sc2ccc(Cl)cc12 (stereo not drawn) [TCMDC-134097]	7.809
Cc1[nH]cc(Br)c(=O)c1-c1ccc(Oc2ccccc2)cc1 [TCMDC-136196]	35.13
OC(CN1CCN(Cc2ccccc2)CC1)Cn1c(-c2ccccc2)c(-c2ccccc2)c2ccccc21 (stereo not drawn) [TCMDC-124021]	9.388
c1cc(Nc2nc(-c3ccc(-c4csc(Nc5ccncc5)n4)cc3)cs2)ccn1 [TCMDC-139725]	127.3

Structure (SMILES)	% Inhibition [%]
CCOC(=O)c1cc(C(=O)NCCCCN2CCC(c3cn(C)c4ccccc34)CC2)ccc1-c1ccc(C(F)(F)F)cc1 [TCMDC-138751]	1.206
Cc1ccc(Nc2nc(C)cc(Nc3cccc(NS(C)(=O)=O)c3)n2)cc1 [TCMDC-133449]	22.69
c1ccc(CNCc2ccc(-c3cccc(-c4nc5ccccc5[nH]4)c3)cc2)cc1 [TCMDC-132545]	18.29
CC(C)(C)c1cc(C(=O)N2CCN(c3ncccc3C(F)(F)F)CC2)n(Cc2ccccc2)n1 [TCMDC-134142]	2.354
COc1ccccc1NC(=O)Nc1cccc(-c2cccc(-c3nc4ccc(C(F)(F)F)cc4[nH]3)c2)c1 [TCMDC-133205]	10.02
Oc1c(C(Nc2nc3ccccc3s2)c2ccc(OC(F)F)cc2)ccc2cccnc12 (stereo not drawn) [TCMDC-124379]	115.4
Cc1cc(OCc2ccncc2)cc2c1C(=O)CC(C)(C)O2 [TCMDC-131314]	21.7
CN(C)CCCN1CCN(C(=O)c2cc3cc(-c4ccccc4)ccc3n2S(=O)(=O)c2ccccc2)CC1 [TCMDC-139103]	17.27
COc1cccc(-c2cnc(-c3ccncc3)nc2C2CCN(Cc3ccc(NC(C)=O)cc3)CC2)c1 [TCMDC-124592]	1.604
O=C(/C=C/c1ccc(Cl)c(Cl)c1)NCCCCCN1CCC(NC(=O)NC2CCCCC2)CC1 [TCMDC-135700]	-41.72
CCc1sc(-c2cc(Cl)ccc2OC)nc1C(=O)NCCN1CCCCC1 [TCMDC-133716]	70.94
O=C(NC1CCN(Cc2ccccc2O)C1)c1ccc(Cl)c(Cl)c1 (stereo not shown) [TCMDC-141737]	3.103
COc1c(C2CCN(CCCCNC(=O)c3ccc(-c4ccc(Cl)cc4)cc3)CC2)ccc2c1C(C)(C)CCC2(C)C [TCMDC-135482]	91.33
Cc1cc(C2CCN(CCCCNC(=O)c3ccc(NC(=O)c4ccc(Cl)cc4)cc3)CC2)c(C)cc1OCCN(C)C [TCMDC-138316]	117.2
CN(C)CCCn1c(C(=O)OC(c2ccccc2)c2ccccc2)cc2cc(OCc3ccccc3)ccc21 [TCMDC-138114]	99.58
COc1cccc2sc(N3CCN(C(=O)c4ccc([N+](=O)[O-])o4)CC3)nc12 [TCMDC-125150]	57.22
COc1ccc(OC)c2c1CCN(CCN1CCC(C(=O)Nc3ccc(C(=O)Nc4ccc(Cl)cc4)cc3)CC1)C2 [TCMDC-138820]	2.402
CCOc1cc(C2C(C(=O)OC(C)C)=C(C)NC3=C2C(=O)CC(c2ccc(Cl)cc2)C3)ccc1OC(C)=O (stereo not shown) [TCMDC-125628]	-56.66
COc1cc(C(=O)N2CCC(CCN3CCC4(CC3)CN(S(C)(=O)=O)c3ccccc34)CC2Cc2ccc(Cl)c(Cl)c2)cc(OC)c1OC (stereo not shown) [TCMDC-141627]	50.03
COc1ccc(NC(=O)[C@H](CC(C)C)Nc2ccnc(Nc3ccccc3)n2)cc1 [TCMDC-134750]	-9.476
CN1CCc2ccc(NC(=O)Nc3ccc(-c4ccccc4)cc3)cc2C1 [TCMDC-133725]	-3.896
COc1cc(CNC[C@@H](O)[C@H](Cc2ccccc2)NC(=O)c2cc(C3CCCC3)cc(N3CCCC3=O)c2)cc(OC)c1 [TCMDC-134558]	-9.273
CCOC(=O)c1c(CNc2ccncc2)n(C)c2cc(Br)c(OC(C)=O)cc12 [TCMDC-125700]	-53.66
O=C(Nc1ccc([N+](=O)[O-])cc1)Nc1nc2ccc(Cl)cc2s1 [TCMDC-123703]	38.6

Structure (SMILES)	% Inhibition [%]
O=C(Nc1ccccc1O)C1CCN(c2ncnc3cc(-c4ccc(F)cc4)sc23)CC1 [TCMDC-124822]	-65.25
CC[C@H]1CN2CC[C@H]1C[C@H]2[C@H](O)c1cc(-c2ccc3ccccc3c2)nc2ccc(OC)cc12 [TCMDC-141213]	91.14
COc1cc2nc(SCC(C)C)n(CCCn3ccnc3)c(=N)c2cc1OC [TCMDC-125667]	47.91
O=C(Nc1ccc(-c2cccc(-c3nc4ccc(C(F)(F)F)cc4[nH]3)c2)cc1)Nc1ccc(Cl)c(Cl)c1 [TCMDC-133278]	-24.62
COc1cccc(Nc2nc(C)cc(NCc3ccc(-c4c(C)noc4C)cc3)n2)c1 [TCMDC-133451]	9.249
CC(C)C[C@@H](/C=N/N1CCNC1=O)NC(=O)[C@H](CC(C)C)NC(=O)c1ccc(OCCN2CCOCC2)cc1 [TCMDC-136227]	6.84
Cc1cc(NC(=O)c2ccsc2)ccc1OC1CCN(Cc2ccc(F)cc2)CC1 [TCMDC-133742]	4.453
CC[C@H]1CN2CC[C@H]1C[C@H]2[C@H](O)c1cc(/C=C/c2ccccc2)nc2ccc(OC)cc12 [TCMDC-141329]	62.86
COc1cccc(C2(c3cccc(OC)c3)N=C(N)N(CCCc3ccccc3)C2=O)c1 [TCMDC-136492]	-28.16
O=C(NCC1CC1)C1CCN(C(c2ccccc2)c2ccc(Cl)c(Cl)c2)CC1 (stereo not shown) [TCMDC-135515]	70.5
CN1CCN(CCc2ccc3nc(-c4csc(Cc5cc(Cl)ccc5OCc5ccccc5)n4)[nH]c3c2)CC1 [TCMDC-132171]	95.37
CN(C)CCCN1C(=O)c2[nH]nc(-c3ccc(Cl)cc3O)c2C1c1ccc(Cl)cc1 (stereo not drawn) [TCMDC-124910]	-62.01
Cc1oc(-c2ccc(Cl)cc2)cc1C(=O)NCCC1CCN(CCCCCNC(=O)/C=C/c2ccc(Cl)c(Cl)c2)CC1 [TCMDC-140009]	105.7
Cc1ccc(Oc2cnn(C)c(=O)c2Nc2cccc(C(=O)NCCc3ccccn3)c2)c(C)c1 [TCMDC-124786]	34.52
COc1cc(Cc2cnc(N)nc2N)cc(OCCCCNS(=O)(=O)C(F)(F)F)c1OC [TCMDC-137348]	8.081
O=C(CCNc1ccnc(NCC2CCCCC2)n1)Nc1ccccc1 [TCMDC-134707]	16.22
Cc1ccc(C(=O)Cn2nc(-c3ccc(C)c(S(=O)(=O)N4CCCC4)c3)ccc2=O)cc1 [TCMDC-124704]	-26.21
Cc1ccc2c(O)c([N+](=O)[O-])c(=O)[nH]c2c1 [TCMDC-131383]	0.04547
O=C(NCc1ccccc1[S+]([O-])c1ccccc1CO)C(F)(F)F (stereo not shown) [TCMDC-137886]	0.169
CC(C)(C)N1CCC(N(Cc2ccc(-c3ccc(C(F)(F)F)cc3)cc2)C(=O)Cn2c(CCc3cccc(F)c3F)cc(=O)c3cccnc32)CC1 [TCMDC-136011]	120.6
O=C(/C=C/c1ccc(Cl)c(Cl)c1)NCCCCCN1CCCN(C(=O)Nc2cccc(C(F)(F)F)c2)CC1 [TCMDC-135758]	79.21
O=C(N[C@@H](CC1CCCCC1)C(=O)NC1CCCCCC1)c1ccc(O)c(-c2ccc(Cl)c(Cl)c2)c1 [TCMDC-140847]	37.48
